{
  "source": "ChEMBL document CHEMBL3988442",
  "about": "“University of Dundee, Small-Polar-MMV Screening Library” (2021)",
  "system": "Trypanosoma brucei",
  "assay": "Trypanosoma brucei 72 hour study",
  "type": "functional, organism-based",
  "design": "scale not given: in the data most compounds retested in dose-response had high values",
  "note": "Out of some 66,000 compounds screened, about 960 (1.5%) showed an effect of 50% or more. Shown is part of a subset that was picked to be rich in strong results.",
  "data": [
    {"smiles": "CC(C)CS(=O)(=O)N1C[C@H]2C[C@H](C(=O)N3CCOCC3)[C@@H](C1)O2", "values": [
      {"measurement": "Percent Effect", "setting": "30.3 µM, […]", "result": -39.74, "unit": "%"}
    ]},
    {"smiles": "COc1ncccc1CNc1snc(Cl)c1C#N", "values": [
      {"measurement": "Percent Effect", "setting": "30 µM, 30.03 µM", "result": -23.85, "unit": "%"}
    ]},
    {"smiles": "CC(C)c1cc(C(=O)NCCCN(C)C)nc(N2CCCC2)n1", "values": [
      {"measurement": "Percent Effect", "setting": "30.3 µM, […]", "result": 85.35, "unit": "%"}
    ]},
    {"smiles": "COCCCNC(=O)c1cc(C(C)C)nc(N2CCCC2)n1", "values": [
      {"measurement": "Percent Effect", "setting": "30.3 µM, […]", "result": -9.807, "unit": "%"}
    ]},
    {"smiles": "CCN(CC)CCNC(=O)c1cc(C(C)C)nc(N2CCCC2)n1", "values": [
      {"measurement": "Percent Effect", "setting": "30 µM, 30.03 µM", "result": -3.491, "unit": "%"}
    ]},
    {"smiles": "Cc1nc(C(=O)N2CC[C@@]3(C[C@@H](NS(C)(=O)=O)CCO3)C2)cs1", "values": [
      {"measurement": "Percent Effect", "setting": "30.3 µM, […]", "result": -224.6, "unit": "%"}
    ]},
    {"smiles": "Cc1ccn(-c2ccc(NCc3cccnc3N3CCCCC3)nn2)n1", "values": [
      {"measurement": "Percent Effect", "setting": "30.3 µM, […]", "result": 1.055, "unit": "%"}
    ]},
    {"smiles": "Cc1ccn(-c2ccc(NCc3ccnc(N4CCCCC4)c3)nn2)n1", "values": [
      {"measurement": "Percent Effect", "setting": "30.3 µM, […]", "result": 100.1, "unit": "%"}
    ]},
    {"smiles": "Cc1ccn(-c2ccc(NCc3ccccc3F)nn2)n1", "values": [
      {"measurement": "Percent Effect", "setting": "30.3 µM, […]", "result": -5.586, "unit": "%"}
    ]},
    {"smiles": "CC1c2ncc(CNC(=O)C3CC3)n2CCN1Cc1ccsc1.O=C(O)C(F)(F)F", "note": "(configuration not stated)", "values": [
      {"measurement": "Percent Effect", "setting": "30.3 µM, […]", "result": -8.055, "unit": "%"}
    ]},
    {"smiles": "O=C(CCOCC(F)(F)F)NS(=O)(=O)c1cccnc1", "values": [
      {"measurement": "Percent Effect", "setting": "30.3 µM, […]", "result": -16.93, "unit": "%"}
    ]},
    {"smiles": "N#Cc1cccc(S(=O)(=O)NC(=O)CCOCC(F)(F)F)c1", "values": [
      {"measurement": "Percent Effect", "setting": "30.3 µM, […]", "result": 72.29, "unit": "%"}
    ]},
    {"smiles": "N#Cc1cccc(S(=O)(=O)NC(=O)COCC(F)(F)F)c1", "values": [
      {"measurement": "Percent Effect", "setting": "30.3 µM, […]", "result": -64.9, "unit": "%"}
    ]},
    {"smiles": "CN(C)c1ncc(-c2cc(C(=O)NCCC#N)n(CC3CC3)c2)cn1.O=C(O)C(F)(F)F", "values": [
      {"measurement": "Percent Effect", "setting": "30.3 µM, […]", "result": -1.079, "unit": "%"}
    ]},
    {"smiles": "Cn1cc(C(=O)N2CCCC(Cc3cccc4ncccc34)C2)cn1", "note": "(configuration not stated)", "values": [
      {"measurement": "Percent Effect", "setting": "30.3 µM, […]", "result": -45.5, "unit": "%"}
    ]},
    {"smiles": "CC(C)(C)C(=O)NCCc1ccn(-c2ccccc2)n1", "values": [
      {"measurement": "Percent Effect", "setting": "30 µM, 30.03 µM", "result": 103.6, "unit": "%"}
    ]},
    {"smiles": "CC(C)CC(=O)NCCCc1cc(N)n(-c2ccccc2)n1", "values": [
      {"measurement": "Percent Effect", "setting": "30 µM, 30.03 µM", "result": -23.13, "unit": "%"}
    ]},
    {"smiles": "CCC(CC)C(=O)NCCc1ccn(-c2ccccc2)n1", "values": [
      {"measurement": "Percent Effect", "setting": "10 µM", "result": -35.97, "unit": "%"}
    ]},
    {"smiles": "CC(C)(CNC(=O)NCCc1ccn(-c2ccccc2)n1)C(N)=O", "values": [
      {"measurement": "Percent Effect", "setting": "10 µM", "result": -34.81, "unit": "%"}
    ]},
    {"smiles": "CCN(CC)C(=O)NCCc1ccn(-c2ccccc2)n1", "values": [
      {"measurement": "Percent Effect", "setting": "10 µM", "result": 99.69, "unit": "%"}
    ]},
    {"smiles": "COCCNC(=O)NCCc1ccn(-c2ccccc2)n1", "values": [
      {"measurement": "Percent Effect", "setting": "30 µM, 30.03 µM", "result": 42.02, "unit": "%"}
    ]},
    {"smiles": "CC(C)(C)C(=O)NCCC(=O)NCCc1ccn(-c2ccccc2)n1", "values": [
      {"measurement": "Percent Effect", "setting": "10 µM", "result": -35.6, "unit": "%"}
    ]},
    {"smiles": "CC(C)CCC(=O)NCCc1ccn(-c2ccccc2)n1", "values": [
      {"measurement": "Percent Effect", "setting": "10 µM", "result": 100.3, "unit": "%"}
    ]},
    {"smiles": "O=C(CCNc1ncccn1)NCCc1ccn(-c2ccccc2)n1", "values": [
      {"measurement": "Percent Effect", "setting": "30 µM, 30.03 µM", "result": 19.3, "unit": "%"}
    ]},
    {"smiles": "CC(C)c1nc(C2CCCN2Cc2nnc(C3CCC3)o2)no1", "note": "(configuration not stated)", "values": [
      {"measurement": "Percent Effect", "setting": "10 µM", "result": -24.2, "unit": "%"}
    ]},
    {"smiles": "CN(C)CC(=O)N1CCCC1c1cncc(Oc2ccc(F)cc2)n1", "note": "(configuration not stated)", "values": [
      {"measurement": "Percent Effect", "setting": "30.3 µM, […]", "result": -19.56, "unit": "%"}
    ]},
    {"smiles": "COc1c(C2CCCN2C(=O)c2ccc(C#N)c(C)n2)c(C)nn1C", "note": "(configuration not stated)", "values": [
      {"measurement": "Percent Effect", "setting": "10 µM", "result": -24.86, "unit": "%"},
      {"measurement": "Percent Effect", "setting": "30.3 µM, […]", "result": 0.3708, "unit": "%"}
    ]},
    {"smiles": "CCc1nc(CSc2nnc(N)n2C2CC2)no1", "values": [
      {"measurement": "Percent Effect", "setting": "30.3 µM, […]", "result": -10.47, "unit": "%"}
    ]},
    {"smiles": "Cc1ccccc1Cc1nc(CSc2nnc(N)n2C)no1", "values": [
      {"measurement": "Percent Effect", "setting": "30.3 µM, […]", "result": 30.54, "unit": "%"}
    ]},
    {"smiles": "Cc1ccccc1Cc1nc(CSc2nnc(N)n2C2CC2)no1", "values": [
      {"measurement": "Percent Effect", "setting": "30.3 µM, […]", "result": 69.45, "unit": "%"}
    ]},
    {"smiles": "O=C1NCCN1C1CCN(CCOc2ccccc2F)CC1", "values": [
      {"measurement": "Percent Effect", "setting": "10 µM", "result": -33.22, "unit": "%"}
    ]},
    {"smiles": "Cc1ccc(CN2C[C@@H]3CCCO[C@@H]3[C@H](N(C)Cc3ccco3)C2)o1.O=C(O)C(F)(F)F.O=C(O)C(F)(F)F", "values": [
      {"measurement": "Percent Effect", "setting": "30 µM, 30.03 µM", "result": 25.08, "unit": "%"}
    ]},
    {"smiles": "CCCN1CCCn2c(nc(CNC(=O)c3cnoc3C)cc2=O)C1.O=C(O)C(F)(F)F", "values": [
      {"measurement": "Percent Effect", "setting": "30 µM, 30.03 µM", "result": 19.21, "unit": "%"}
    ]},
    {"smiles": "CCCN1CCC(NC(=O)c2csc(C)c2-c2ccccc2)CC1", "values": [
      {"measurement": "Percent Effect", "setting": "30.3 µM, […]", "result": -89.86, "unit": "%"}
    ]},
    {"smiles": "COc1cccc([C@@]2(O)CC[C@@H]3CN(C(=O)c4ccn(C)n4)C[C@@H]32)c1", "values": [
      {"measurement": "Percent Effect", "setting": "30.3 µM, […]", "result": 1.75, "unit": "%"}
    ]},
    {"smiles": "O=C(Cc1cccc(F)c1)N1CCc2ncnc(NC3CC3)c2CC1.O=C(O)C(F)(F)F", "values": [
      {"measurement": "Percent Effect", "setting": "30.3 µM, […]", "result": -65.72, "unit": "%"}
    ]},
    {"smiles": "CC1CCC(N2Cc3nc(N)ncc3C2=O)CC1", "note": "(configuration not stated)", "values": [
      {"measurement": "Percent Effect", "setting": "30.3 µM, […]", "result": 59, "unit": "%"}
    ]},
    {"smiles": "Cc1ncc2c(n1)CN(Cc1cccc3c1OCCO3)CC2", "values": [
      {"measurement": "Percent Effect", "setting": "30 µM, 30.03 µM", "result": -9.069, "unit": "%"}
    ]},
    {"smiles": "CN(c1ccncn1)C1CC2(CCN(C(=O)Cc3cccs3)C2)C1", "note": "(configuration not stated)", "values": [
      {"measurement": "Percent Effect", "setting": "30.3 µM, […]", "result": -10.04, "unit": "%"}
    ]},
    {"smiles": "COCCn1cc(NC(=O)NCC(C)N2CCOCC2)cn1", "note": "(configuration not stated)", "values": [
      {"measurement": "Percent Effect", "setting": "30.3 µM, […]", "result": -22.83, "unit": "%"}
    ]},
    {"smiles": "O=C(Nc1ccccn1)c1csc(NC2CCCC2)n1", "values": [
      {"measurement": "Percent Effect", "setting": "30 µM, 30.03 µM", "result": 1.318, "unit": "%"}
    ]},
    {"smiles": "I.c1ccc(OCCNC2=NCCCN2)cc1", "values": [
      {"measurement": "Percent Effect", "setting": "30 µM, 30.03 µM", "result": -0.004482, "unit": "%"}
    ]},
    {"smiles": "CN(C)C(=O)COCC1CN(S(C)(=O)=O)Cc2ncn(C)c21.O=C(O)C(F)(F)F", "note": "(configuration not stated)", "values": [
      {"measurement": "Percent Effect", "setting": "30.3 µM, […]", "result": -29.75, "unit": "%"}
    ]},
    {"smiles": "O=C(NCC1CCOC1)N1CCN(Cc2ccc3c(c2)OCO3)CC1", "note": "(configuration not stated)", "values": [
      {"measurement": "Percent Effect", "setting": "30.3 µM, […]", "result": 1.586, "unit": "%"}
    ]},
    {"smiles": "COc1cccc(-c2noc(-c3ccc(NCC4CC4)nc3)n2)c1OC", "values": [
      {"measurement": "Percent Effect", "setting": "30 µM, 30.03 µM", "result": 64.24, "unit": "%"}
    ]},
    {"smiles": "Cc1noc([C@@]23CCO[C@@H]2CCN(Cc2scnc2C)C3)n1.O=C(O)C(F)(F)F", "values": [
      {"measurement": "Percent Effect", "setting": "30.3 µM, […]", "result": 7.313, "unit": "%"}
    ]}
  ]
}
